Laboratory results taken from PubChem BioAssay AID1159580 (chemical genetic matrix, 2015).
In all, about 5,500 compounds went through this assay and about 2,000 (36%) were called active. Inconclusive results (about 18%) are left out. No stated cut-off is given here; in the data, active means normalized growth mostly below about 0.91 (no sharp cut-off); inconclusive means no clear call, values can overlap the other calls; inactive means mostly above about 0.92. The list shows a part of the results.

Test: chemical genetic growth profiling, strain panel (AID 1159580);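 further: tested at 20 µM; growth read once vehicle control cultures reached saturation at 30 °C; 1 = growth at the plate median or of vehicle wells; lower values mean less growth of the strain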
Settings: growth OD

Measured: normalized growth

O=C(O)/C=C1\CCCc2ccccc2C1O (stereo unspecified)
inactive: S. cerevisiae deletion strains, locus YAL013W, strain DEP1, hits give low values 1.01 | S. cerevisiae deletion strains, locus YBR021W, strain FUR4, hits give low values 1.01 | S. cerevisiae deletion strains, locus YBR229C, strain ROT2, hits give low values 0.965 | S. cerevisiae deletion strains, locus YCL029C, strain bik1, hits give low values 0.982 | S. cerevisiae deletion strains, locus YDL035C, strain GPR1, hits give low values 0.993 | S. cerevisiae deletion strains, locus YDL074C, strain BRE1, hits give low values 0.96 | S. cerevisiae deletion strains, locus YDL101C, strain DUN1, hits give low values 0.988 | S. cerevisiae deletion strains, locus YDL134C, strain PPH21, hits give low values 0.992 | S. cerevisiae deletion strains, locus YDL185W, strain tfp1, hits give low values 0.945 | S. cerevisiae deletion strains, locus YDL192W, strain arf1, hits give low values 0.977 | S. cerevisiae deletion strains, locus YDR101C, strain arx1, hits give low values 0.993 | S. cerevisiae deletion strains, locus YDR150W, strain NUM1, hits give low values 0.991 | S. cerevisiae deletion strains, locus YDR162C, strain NBP2, hits give low values 0.987 | S. cerevisiae deletion strains, locus YDR318W, strain mcm21, hits give low values 0.985 | S. cerevisiae deletion strains, locus YDR388W, hits give low values 0.989 | S. cerevisiae deletion strains, locus YDR502C, strain sam2, hits give low values 0.976 | S. cerevisiae deletion strains, locus YEL061C, strain CIN8, hits give low values 0.995 | S. cerevisiae deletion strains, locus YER110C, hits give low values 0.982 | S. cerevisiae deletion strains, locus YER155C, strain BEM2, hits give low values 1.01 | S. cerevisiae deletion strains, locus YER167W, strain BCK2, hits give low values 0.998 | S. cerevisiae deletion strains, locus YGL078C, strain dbp3, hits give low values 0.992 | S. cerevisiae deletion strains, locus YGL086W, strain mad1, hits give low values 0.991 | S. cerevisiae deletion strains, locus YGL248W, strain PDE1, hits give low values 0.979 | S. cerevisiae deletion strains, locus YGR078C, strain PAC10, hits give low values 1 | S. cerevisiae deletion strains, locus YGR135W, strain pre9, hits give low values 0.98 | S. cerevisiae deletion strains, locus YGR229C, strain SMI1, hits give low values 0.997 | S. cerevisiae deletion strains, locus YGR252W, strain gcn5, hits give low values 0.962 | S. cerevisiae deletion strains, locus YHR030C, strain SLT2, hits give low values 1.01 | S. cerevisiae deletion strains, locus YHR079C, strain IRE1 (second series), hits give low values 0.992 | S. cerevisiae deletion strains, locus YHR094C, strain hxt1, hits give low values 0.984 | S. cerevisiae deletion strains, locus YHR129C, strain ARP1, hits give low values 0.992 | S. cerevisiae deletion strains, locus YHR200W, strain rpn10, hits give low values 0.989 | S. cerevisiae deletion strains, locus YIL066C, strain RNR3, hits give low values 0.996 | S. cerevisiae deletion strains, locus YIL073C, strain SPO22, hits give low values 0.974 | S. cerevisiae deletion strains, locus YIL125W, strain kgd1, hits give low values 0.975 | S. cerevisiae deletion strains, locus YIR030C, strain dcg1, hits give low values 0.988 | S. cerevisiae deletion strains, locus YJL095W, strain BCK1, hits give low values 1.01 | S. cerevisiae deletion strains, locus YJL134W, strain LCB3, hits give low values 0.986 | S. cerevisiae deletion strains, locus YJL168C, strain set2, hits give low values 0.986 | S. cerevisiae deletion strains, locus YJL187C, strain SWE1 (second series), hits give low values 0.99 | S. cerevisiae deletion strains, locus YJR043C, strain POL32, hits give low values 0.998 | S. cerevisiae deletion strains, locus YJR075W, strain HOC1, hits give low values 0.985 | S. cerevisiae deletion strains, locus YKL009W, strain mrt4, hits give low values 0.955 | S. cerevisiae deletion strains, locus YKL068W, hits give low values 0.981 | S. cerevisiae deletion strains, locus YKL085W, strain MDH1 (second series), hits give low values 0.98 | S. cerevisiae deletion strains, locus YKL085W, strain MDH1, hits give low values 0.98 | S. cerevisiae deletion strains, locus YKL190W, strain CNB1, hits give low values 0.996 | S. cerevisiae deletion strains, locus YKR001C, strain vps1, hits give low values 0.978 | S. cerevisiae deletion strains, locus YLR039C, strain RIC1, hits give low values 0.944 | S. cerevisiae deletion strains, locus YLR058C, strain SHM2, hits give low values 0.988 | S. cerevisiae deletion strains, locus YLR102C, strain apc9, hits give low values 0.977 | S. cerevisiae deletion strains, locus YLR262C, strain YPT6, hits give low values 0.937 | S. cerevisiae deletion strains, locus YLR268W, strain sec22, hits give low values 0.984 | S. cerevisiae deletion strains, locus YLR330W, strain CHS5, hits give low values 0.998 | S. cerevisiae deletion strains, locus YLR342W, strain FKS1 (second series), hits give low values 0.983 | S. cerevisiae deletion strains, locus YLR371W, strain rom2, hits give low values 0.975 | S. cerevisiae deletion strains, locus YLR418C, strain cdc73, hits give low values 0.989 | S. cerevisiae deletion strains, locus YML016C, strain PPZ1, hits give low values 0.964 | S. cerevisiae deletion strains, locus YML032C, strain rad52, hits give low values 0.982 | S. cerevisiae deletion strains, locus YML124C, strain tub3, hits give low values 0.992 | S. cerevisiae deletion strains, locus YMR078C, strain ctf18, hits give low values 0.977 | S. cerevisiae deletion strains, locus YMR223W, strain ubp8, hits give low values 0.991 | S. cerevisiae deletion strains, locus YMR263W, strain SAP30, hits give low values 0.952 | S. cerevisiae deletion strains, locus YMR307W, strain GAS1, hits give low values 0.991 | S. cerevisiae deletion strains, locus YNL067W, strain RPL9B, hits give low values 0.998 | S. cerevisiae deletion strains, locus YNL128W, strain TEP1, hits give low values 0.976 | S. cerevisiae deletion strains, locus YNL153C, strain GIM3, hits give low values 0.998 | S. cerevisiae deletion strains, locus YNL233W, strain BNI4, hits give low values 1.01 | S. cerevisiae deletion strains, locus YNL250W, strain rad50, hits give low values 0.979 | S. cerevisiae deletion strains, locus YNL271C, strain bni1, hits give low values 0.987 | S. cerevisiae deletion strains, locus YNL298W, strain CLA4, hits give low values 0.964 | S. cerevisiae deletion strains, locus YNL307C, strain MCK1, hits give low values 0.986 | S. cerevisiae deletion strains, locus YNL322C, strain KRE1, hits give low values 0.986 | S. cerevisiae deletion strains, locus YNR052C, strain pop2, hits give low values 0.989 | S. cerevisiae deletion strains, locus YOL006C, strain TOP1, hits give low values 0.983 | S. cerevisiae deletion strains, locus YOL012C, strain htz1 0.943 | S. cerevisiae deletion strains, locus YOL147C, strain pex11, hits give low values 0.991 | S. cerevisiae deletion strains, locus YOR061W, strain CKA2, hits give low values 0.974 | S. cerevisiae deletion strains, locus YOR069W, strain VPS5, hits give low values 1 | S. cerevisiae deletion strains, locus YOR136W, strain idh2, hits give low values 0.995 | S. cerevisiae deletion strains, locus YOR144C, strain elg1, hits give low values 0.991 | S. cerevisiae deletion strains, locus YOR184W, strain ser1, hits give low values 0.985 | S. cerevisiae deletion strains, locus YOR316C, strain cot1, hits give low values 0.975 | S. cerevisiae deletion strains, locus YPL055C, strain LGE1, hits give low values 0.971 | S. cerevisiae deletion strains, locus YPL241C, strain CIN2, hits give low values 0.997 | S. cerevisiae deletion strains, locus YPR119W, strain clb2, hits give low values 0.995 | S. cerevisiae deletion strains, locus YPR141C, strain kar3, hits give low values 0.964 | S. cerevisiae deletion strains, locus YPR163C, strain tif3, hits give low values 0.99 | S. cerevisiae deletion strains, locus YPR167C, strain met16, hits give low values 0.987 | S. cerevisiae deletion strains, strain wtn01, hits give low values 0.98 | S. cerevisiae strains, strain wild type, hits give low values 0.991
